# This is a sample that favours compounds with a hit; in the whole collection about 9% have one here.
# Lamin A splicing – changes lamin A minigene splicing in HeLa cells. Potency, µM (doses to about 46.1 µM), for inactives: top-dose ratio change, negative = inhibition, actives largely listed as inhibitors. 0.01% of 200,000 active. HeLa LMNA splicing GFP/RFP minigene ratio, 48 h. AID 1487; active = well fitted inhibition curve with a large enough effect in the signal ratio, with a control signal flat, not every such curve was filed as active; inconclusive = small, poorly fitted or top-dose-only effect, or effect the other way, or a change in a side signal; the % refers to the signal ratio; also: % is scaled to controls: 0 for no effect and ±100 for the full control effect
#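 S3 HeLa cells stably expressing lamin A-EGFP splicing minigene plus DsRed2, 600 cells/well, 48 h compound exposure at 37C. Laser-scanning cytometry; analysed as GFP (500-530 nm)/RFP (575-640 nm) total intensity ratio; 0.5% DMSO vehicle.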
# ALDH1A1 block – blocks purified human ALDH1A1 activity. P00352. Potency, µM (series often up to 75.3 µM), for the others: at the highest dose activity, negative = inhibition, hits mostly inhibitors. 7.3% of 220,000 active. AID 1030. Purified ALDH1A1, NADH fluorescence, propionaldehyde substrate; active = well fitted inhibition curve with a large enough effect, not every such curve was filed as active; inconclusive = small, poorly fitted or top-dose-only effect, or another doubt; inactive = no such curve, though single readings can be large or run the other way;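 also: plate controls were no enzyme wells and a reference inhibitor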
# Target sequence (P00352 whole entry, looked up): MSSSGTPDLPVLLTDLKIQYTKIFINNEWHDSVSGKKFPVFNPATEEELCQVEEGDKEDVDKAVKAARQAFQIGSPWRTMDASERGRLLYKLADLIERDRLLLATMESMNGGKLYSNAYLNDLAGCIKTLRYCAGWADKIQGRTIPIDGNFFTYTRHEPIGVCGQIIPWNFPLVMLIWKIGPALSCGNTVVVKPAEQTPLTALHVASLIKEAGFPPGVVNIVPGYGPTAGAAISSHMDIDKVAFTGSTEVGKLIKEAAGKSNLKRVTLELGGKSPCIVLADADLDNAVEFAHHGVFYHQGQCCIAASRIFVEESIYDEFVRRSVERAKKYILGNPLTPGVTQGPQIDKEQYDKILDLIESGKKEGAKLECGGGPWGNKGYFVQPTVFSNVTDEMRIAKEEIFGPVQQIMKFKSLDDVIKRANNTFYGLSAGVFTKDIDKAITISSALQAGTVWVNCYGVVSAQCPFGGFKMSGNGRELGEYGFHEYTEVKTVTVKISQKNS
# HPGD block – HPGD (human) dehydrogenase inhibition; P15428; AID 894; Potency, µM, for the others: at the top dose activity change, negative = inhibition, most hits filed as inhibitors; 4.3% of 150,000 active; purified HPGD, NADH fluorescence kinetic, PGE2 substrate; active = well fitted inhibition curve with a large enough effect, not every such curve was filed as active; inconclusive = small, poorly fitted or top-dose-only effect, or another doubt; inactive = no such curve, though single readings can be large or run the other way; also: % is scaled to controls: 0 for no effect and ±100 for the full control effect
# Target sequence (P15428 whole entry, looked up): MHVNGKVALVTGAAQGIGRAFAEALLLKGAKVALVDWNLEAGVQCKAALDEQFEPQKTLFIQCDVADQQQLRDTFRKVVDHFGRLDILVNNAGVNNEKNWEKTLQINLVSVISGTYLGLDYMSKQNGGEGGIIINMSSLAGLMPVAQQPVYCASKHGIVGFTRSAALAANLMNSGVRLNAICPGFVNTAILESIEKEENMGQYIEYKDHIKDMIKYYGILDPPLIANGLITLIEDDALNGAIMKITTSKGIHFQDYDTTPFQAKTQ
#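 NADH formation kinetics: reaction with 30 uM PGE2 and 1 mM NAD+ (final), 20 nM enzyme, Tris-HCl pH 8 with Tween 20, after 15 min compound preincubation at room temperature. Fluorescence change, last versus first of five reads.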
# HTT cytoprotect – cytoprotection in Huntington HTT-Q103 PC12 cell model; 0.14% of 230,000 active; PC12 HTT-Q103 induced, cytoprotection, ATP luminescence, 40 h; Potency, µM (top dose mostly 56.4 µM), for inactives: cytoprotection (ATP increase), most hits filed as activators; also: % of control where 0% means no effect; nearly all actives have a fitted effect of over 45% in size
#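 PC12 cells stably carrying ecdysone-inducible Htt exon 1 (Q103)–GFP were induced with 100 nM tebufenozide (final) alongside library compounds in a dose series. Cytoprotection was scored as retained ATP by ATPlite luminescence.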
# HttQ103 aggreg – inhibitors of mutant huntingtin aggregate formation in PC12 cells. PC12 HttQ103-GFP aggregates, Acumen cytometry, 40 h. Potency, µM (highest dose often 46.1 µM), for the others: at the top dose activity change, negative = inhibition, most hits filed as inhibitors. 1.1% of 220,000 active. AID 1688; also: % is scaled to controls: 0 for no effect and ±100 for the full control effect; nearly all actives have a fitted effect of over 60% in size
#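 Multiplexed with ATP-based cell death, this channel scores GFP aggregates in PC12 cells expressing inducible HTTex1-Q103-GFP. Induction used 100 nM tebufenozide; compounds were tested in concentration series.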
# KinaseGlo FLuc – counter-screen: inhibitors of Kinase-Glo firefly luciferase | Q27757 | Kinase-Glo luciferase, ATP luminescence, 8 min | Potency, µM (series often up to 38.3 µM), for the others: at the highest dose activity change, negative = inhibition, most hits filed as inhibitors | 0.28% of 200,000 active | AID 1379; also: % is scaled to controls: 0 for no effect and ±100 for the full control effect; nearly all actives have a fitted effect of over 60% in size
#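 Compounds were added to a substrate mix at pH 7.2 (50 mM imidazole, 10 uM ATP, within the enzyme's linear range), followed by Kinase-Glo detection reagent; luminescence was measured after 8 minutes at ambient temperature.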
# * = called active by the depositor; u = inconclusive; x = no result given; [ ] = remark or other dose. Unless noted, calls follow the shape of the dose curve; as a rule, active = well fitted curve in the direction sought with a large enough effect; inconclusive = small, poorly fitted or top-dose-only effect, or another doubt; inactive = no such curve, though single readings can be large; an effect the other way counts as inactive or inconclusive. Potency is read from the fitted curve at half-maximal effect.
SMILES,Lamin A splicing,ALDH1A1 block,HPGD block,HTT cytoprotect,HttQ103 aggreg,KinaseGlo FLuc
CC(C)Cc1csc(NC(=O)c2ccc(Cl)cc2)c1C(=O)O,u,25.0%,17.8µM*,10.8%[10 µM],22.4µM*,0.5%
CCOc1ccc(CN(C)C(=O)CCl)cc1,x,0.0501µM*,x,8.5%[10 µM],-1.2%[9.22 µM],-1.5%
CCOc1ccc(Cl)cc1S(=O)(=O)N1CCCC1,8.8%,9.2%,-8.3%,6.6%,-17.6%,-2.5%
CCC(Sc1nncn1C)C(=O)Nc1ccccc1OC (centres undefined),3.3%,6.5%,-12.4%,14.1µM*,5.6%,-3.1%
Cn1c(C2=C(O)CN(c3ccccc3)C2=N)nc2ccccc21,11.1%[46 µM],4.7%,x,-17.0%,5.2%,-2.2%
C=C1C(CCl)(CCl)C2(Cl)C(Cl)C(Cl)C1(Cl)C2(Cl)Cl (centres undefined),x,14.1µM*,-19.4%,-34.4%,-16.0%,x
CCOC(=O)c1ccc(NC(=O)Cn2nnc(-c3ccc(F)cc3)n2)cc1,0.9%,0.9%,0.0%,1.2%,1.3%,2.4%
O=C(Nc1ccc2c(c1)CCC2)C1CCCO1 (centres undefined),-6.9%,14.4%,17.8µM*,-3.9%[0.074 µM],-13.8%,-3.3%
Cc1nc2ccc(C(=O)c3ccccc3)cc2[nH]1,-3.2%,u,17.8µM*,-10.5%,-5.6%,-6.0%
Cc1cc(/C=C2\NC(=O)NC2=O)c(C)n1-c1ccc(N2CCOCC2)cc1,x,25.1µM*,x,2.9%[10 µM],2.2%[9.22 µM],x
N#C/C(=C/c1ccc(F)cc1)C(N)=S,x,25.1µM*,x,5.8%[10 µM],u,-1.7%
COc1ccc(OC)c(-n2c(SCC(N)=O)nnc2-c2c[nH]c3ccccc23)c1,4.4%,3.9%,-16.0%,-9.5%,4.7%,-5.6%
O=C(COc1ccccc1F)OCc1cc(=O)n2nc(C3CC3)sc2n1,3.7%[46 µM],x,x,x,x,x
COc1ccc(-c2cc(C(=O)Nc3ccccc3)on2)cc1,2.7%[46 µM],-4.6%,x,-39.3%,3.1%,u
CC(C)(C)C1CCC(=NNC(=O)c2ccccc2-n2cccc2)CC1 (centres undefined),-17.6%,5.01µM*,-14.2%,17.0%[10 µM],1.1%,2.3%
COC(=O)c1cccc(NC(=O)CCc2cc(OC)c(OC)c(OC)c2)c1,u,-1.9%,-13.9%,x,3.1%,-3.0%
O=C(Nc1ccc(O)cc1)C1CCCO1 (centres undefined),-1.4%,18.1%,-3.4%,-5.1%[10 µM],8.6%,11.7%
O=C(Nc1ccc(N2CCCCC2)c(Cl)c1)c1ccc(N2CCOCC2)c([N+](=O)[O-])c1,6.7%[0.0737 µM],8.91µM*,-16.6%,-32.6%,11.2µM*,0.6%
O=C(NCc1ccccc1)C1CCC1,7.3%,20.1%,20µM*,x,-4.4%,-2.7%
COc1ccc(COc2ccc(C3C(S(=O)(=O)c4ccccc4)CON3C)cc2OC)cc1 (centres undefined),u,8.91µM*,x,5.6%[10 µM],-21.7%,1.3%
O=C(N/N=C/c1c(O)n(-c2ccccc2Cl)c(=O)c2ccccc12)C1COc2ccccc2O1 (centres undefined),u,u,u,4.5%[10 µM],12.6µM*,3.5%
CC(C)CNC(=O)c1ccc(Cl)c(Cl)c1,-2.0%,10.9%,22.4µM*,-13.3%,-5.6%,1.3%
NNc1nc2cccnc2n(CCNc2ncc(C(F)(F)F)cc2Cl)c1=O,19.6%[46 µM],1.58µM*,x,-62.5%,-1.5%,1.2%
CCC(=O)N1Cc2ccccc2-c2ccccc2C1=O,11.9%,-0.8%,-5.2%,3.4%[0.074 µM],5.62µM*,-2.6%
COc1ccccc1C(=O)NC(=S)Nc1cc(C(=O)O)ccc1C,x,14.1µM*,x,-42.4%,-13.7%,4.2%
SMILES,Lamin A splicing,ALDH1A1 block,HPGD block,HTT cytoprotect,HttQ103 aggreg,KinaseGlo FLuc
COc1ccc(C2CC(c3cccc(C)c3)n3nc(N)nc3N2)cc1 (centres undefined),-2.2%,u,-20.2%,-13.5%[10 µM],-4.0%,15.3%
CCOc1ccc(/C=C/C(=O)NCCc2ccc(OC)c(OC)c2)cc1,u,2.4%,-4.9%,37.9%[0.074 µM],-8.6%,-1.9%
O=C(NCCO)C(O)C(O)C(=O)NCCO (centres undefined),-5.8%[46 µM],17.8µM*,x,18.5%[10 µM],5.1%[9.22 µM],0.6%
CCOc1ccc(-c2nn(-c3ccccc3)cc2/C=C2\SC(N)=NC2=O)cc1C,3.0%,2.6%,15.8µM*,-21.3%,2.0%,0.7%
Oc1ccc(NCc2cccc(OCc3ccc(F)cc3)c2)cc1,u,u,x,-9.4%[10 µM],22.6%[9.22 µM],-3.8%
CC1(C)CC(=O)C2=C(C1)Nc1ccccc1N(C(=O)C1CC1)C2c1ccco1 (centres undefined),x,u,x,1.5%[10 µM],-13.0%[9.22 µM],-2.6%
Cc1ccc(NC(=O)CN2C(=O)N/C(=C/c3ccc(C)s3)C2=O)cc1,-10.4%,1.2%,-16.2%,35.6%[10 µM],-11.5%,1.2%
O=C(COC(=O)c1cccs1)c1ccc2ccccc2c1,-7.2%,1.9%,u,-17.9%[1.9 µM],-22.8%,-18.4%
CCCN(CC1CC1)C(=O)CSc1nnc(-c2ccco2)n1N,x,31.6µM*,x,u,10.7%,x
Cc1ccc(C)c(S(=O)(=O)Nc2ccc(O)c(Sc3ncn[nH]3)c2)c1,x,x,x,12.1%[10 µM],33.6%[9.22 µM],x
CC(C)N1CCC(N2CCN(C3CCCC3)CC2CCO)CC1 (centres undefined),-3.2%[46 µM],0.3%,x,9.7%[10 µM],-16.9%[9.22 µM],2.4%
Cn1c(=O)cc(OCCCC(=O)NCc2ccco2)c2ccccc21,u,20µM*,20µM*,-12.2%,32.9%,-3.3%
CCCCCCc1cc2cc(S(=O)(=O)c3ccc(F)cc3)c(=O)oc2cc1O,u,u,-128.3%,-30.0%[10 µM],u,7.3%
COc1ccccc1Cn1c(=S)[nH]c2cc(C(=O)NCC3CCCO3)ccc2c1=O (centres undefined),x,u,x,-12.1%,-22.3%,0.6%
CCn1c(O)c(C=Nc2ccccc2)oc1=S,10.0%,20µM*,15.8µM*,-21.7%[10 µM],5.9%,9.6%
COc1ccc(-c2nc(CN3CCCCC3c3cccnc3)c(C)o2)c(F)c1 (centres undefined),u,-6.4%,x,12.2%[10 µM],0.6%[9.22 µM],0.9%
CN(C)S(=O)(=O)Oc1ccccc1C(=O)Nc1ccc(F)cc1F,u,4.0%,x,-38.3%,10.3%,-0.2%
Cc1cccc(C(=O)N(NC(=O)Oc2ccccc2)C(C)(C)C)c1,1.2%,10.9%,-8.9%,x,17.0%,-2.4%
Cc1cc(C)c(NC(=O)c2sc3nc4c(cc3c2N)C(=O)CC(C)(C)C4)c(C)c1,3.6%,0.251µM*,-11.7%,x,-16.8%,-3.6%
CC(=O)Nc1ccc(OCC(O)CNC2CCCC2)cc1 (centres undefined),u,17.8µM*,-9.5%,-3.6%,u,3.6%
COC(=O)C1=C(C)NC(=O)/C1=C\c1cc(C)n(-c2ccccc2)c1C,x,25.1µM*,x,-39.6%,-7.2%,1.7%
O=C1CC(SCCO)C(=O)N1c1ccc(Oc2ccccc2)cc1 (centres undefined),-7.3%,14.1µM*,-14.5%,-13.1%[10 µM],8.5%,2.0%
COc1ccc(CN2CCN(C(=O)c3cccs3)CC2)c(OC)c1OC,0.3%,17.8µM*,-11.3%,-2.9%,-1.3%,-5.8%
COc1ccccc1CNC(=O)C1CC(=O)N(C2CCCC2)C1 (centres undefined),-6.4%,1.4%,-15.6%,3.6%,4.5%,2.5%
O=C(CSc1ncccn1)Nc1ccccc1,8.8%,11.3%,-7.6%,8.6%,-0.1%,0.1%
Cc1nn2c(=O)cc(COC(=O)c3ccc(F)cc3)nc2s1,12.8%[46 µM],x,x,x,x,x
